This is a sample that favours compounds with a hit; in the whole collection about 18% have one here.
TGFb SMAD3 inh – TGF-b pathway inhibition. hit rate 1.2% among 410,000. HepG2 CAGA-GFP TGF-b/SMAD3 reporter, GFP fluorescence, 18 h; TGF-beta stimulated, 500 pg/mL final. Potency, µM (titrated, usually from 46.1 µM), inactives show at the highest dose activity, negative = inhibition, actives largely listed as inhibitors; further: potency means the concentration at half of the fitted maximal effect; on the % scale 0 is the no-effect control and ±100 the full control effect; nearly all actives have a fitted effect of over 65% in size
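Using HEPG2 CAGA-GFP reporter cells at 1000 cells/well, we pinned test compounds, stimulated with recombinant TGF-beta (500 pg/mL final) and measured total well GFP after 18 h.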
IL1B secr inh – blocks inflammasome-driven IL-1 beta release; THP-1 LPS/ATP IL-1B secretion, AlphaLISA, 16 h; hits give low values; activity change, % at 57.5 µM; hit rate 4.7% among 360,000; AID 743279; in the data active means activity change below about -50%; inconclusive means mostly about -30% to -49%; further: on the % scale 0 is the no-effect control and ±100 the full control effect
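THP-1 cells pretreated 1 hr with compounds (up to 57.5 uM final), then stimulated with LPS (250 ng/mL final) plus ATP (1.25 mM final); secreted IL-1B measured by AlphaLISA after 16 hr, decreased signal indicating inhibition.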
TDP1 block – TDP1 (human) enzyme inhibition; hit rate 0.28% among 350,000; Potency, µM (series often up to 130 µM), inactives show top-dose activity change, negative = inhibition, hits mostly inhibitors; AID 485290; Q9NUW8; recombinant TDP1, AlphaScreen DNA substrate cleavage; further: potency means the concentration at half of the fitted maximal effect; on the % scale 0 is the no-effect control and ±100 the full control effect; nearly all actives have a fitted effect of over 40% in size
Target sequence (Q9NUW8 whole entry, looked up): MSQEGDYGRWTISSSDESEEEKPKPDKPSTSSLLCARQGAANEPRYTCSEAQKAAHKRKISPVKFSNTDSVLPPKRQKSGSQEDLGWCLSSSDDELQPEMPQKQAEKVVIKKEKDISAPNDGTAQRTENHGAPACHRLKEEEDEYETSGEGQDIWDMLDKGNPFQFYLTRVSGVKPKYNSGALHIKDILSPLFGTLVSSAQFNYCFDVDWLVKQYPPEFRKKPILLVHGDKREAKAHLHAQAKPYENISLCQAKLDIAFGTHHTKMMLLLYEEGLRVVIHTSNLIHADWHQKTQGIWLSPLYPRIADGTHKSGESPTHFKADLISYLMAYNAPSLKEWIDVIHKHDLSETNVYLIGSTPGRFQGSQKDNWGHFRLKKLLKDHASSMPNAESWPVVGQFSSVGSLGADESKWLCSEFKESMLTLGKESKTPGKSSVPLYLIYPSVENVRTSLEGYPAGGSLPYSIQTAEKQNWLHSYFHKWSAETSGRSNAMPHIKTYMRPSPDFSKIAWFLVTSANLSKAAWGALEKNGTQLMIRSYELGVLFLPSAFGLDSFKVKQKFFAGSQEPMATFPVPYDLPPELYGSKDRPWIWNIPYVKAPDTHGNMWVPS
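Signal: AlphaScreen proximity between streptavidin donor and anti-FITC acceptor beads on intact substrate. Reaction: Tdp1 1 nM, substrate 15 nM final, 5 min RT after 15 min compound preincubation.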
HepG2 tox – counter-screen for TGF-b inhibitors: cytotoxicity in HepG2 cells. HepG2 CAGA-GFP viability, ATP luminescence, 18 h. Potency, µM (doses to about 46.1 µM), inactives show at the highest dose activity change, negative = cytotoxicity, usual class: cytotoxic. hit rate 0.76% among 410,000. AID 588856; further: potency means the concentration at half of the fitted maximal effect
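HepG2 CAGA-GFP cells (1000/well, DMEM with 1% FBS) received compound, then TGF-beta at 500 pg/mL final, and were incubated 18 hours at 37 degrees C. Viability was read by CellTiter-Glo luminescence. Media-only wells were set as complete cell-killing and DMSO as no toxicity.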
TDP1 cell CPT – growth inhibition of DT40 Tdp1-/-;hTDP1 cells with camptothecin (screen for TDP1 inhibitors). chicken DT40 Tdp1-/-;hTDP1 cells + 20 nM CPT, ATP luminescence, 48 h. Potency, µM (top dose mostly 46.2 µM), inactives show at the highest dose activity change, negative = growth inhibition, hits mostly inhibitors. hit rate 12% among 420,000; further: potency means the concentration at half of the fitted maximal effect; on the % scale 0 is the no-effect control and ±100 the full control effect; nearly all actives have a fitted effect of over 55% in size
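Chicken DT40 Tdp1-/- cells complemented with human TDP1, 400 cells/well, exposed to compounds plus 20 nM camptothecin for at least 48 h at 37 C; viability read as ATP content by CellTiter-Glo luminescence.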
TDP1 cell noCPT – qHTS for Inhibitors of human tyrosyl-DNA phosphodiesterase 1 (TDP1): qHTS in cells in absence of CPT; DT40 Tdp1-/- hTDP1 cells, no CPT, ATP luminescence, 48 h; Potency, µM (doses to about 46.2 µM), inactives show at the top dose activity change, negative = growth inhibition, usual class: inhibitors; hit rate 15% among 420,000; AID 686978, 2013; further: potency means the concentration at half of the fitted maximal effect; on the % scale 0 is the no-effect control and ±100 the full control effect; nearly all actives have a fitted effect of over 55% in size
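Camptothecin absent (DMSO only). Human TDP1-complemented DT40 knockout cells, 400 cells/well, 37 °C for minimum 48 hr; ATP measured via CellTiter-Glo, 30 min dark incubation, luminescence.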
The depositor's hits bear a star; u = inconclusive; x = no result given; [ ] = remark or other dose. Unless noted, the call rests on the fitted dose curve; in most records, active means well fitted curve in the direction sought with a large enough effect; inconclusive means small, poorly fitted or top-dose-only effect, or another doubt; inactive means no such curve, though single readings can be large; an effect the other way counts as inactive or inconclusive.

SMILES	TGFb SMAD3 inh	IL1B secr inh	TDP1 block	HepG2 tox	TDP1 cell CPT	TDP1 cell noCPT
N#C/C(=C\c1c[nH]c2ccccc12)C(=O)c1ccc(O)c(O)c1	x	x	17%[56.1 µM]	x	x	x
Cc1cnc(NC(=O)c2c(Cl)cnn2C)s1	23%	8	2%	9%	0%	0%
Cc1cc(C)cc(NC(=O)CN(c2cc(C(F)(F)F)ccc2Cl)S(=O)(=O)c2ccccc2)c1	-8%	x	x	-35%	u	u
COc1ccc2c(c1)c(CC(=O)OC(C)C(=O)N(C)C)c(C)n2C(=O)c1ccc(Cl)cc1 (stereo not given)	-9%	8	x	-6%	21µM*	15µM*
C[C@@H](C(=O)Nc1ccc2ccccc2c1)[C@@H]1C[C@@]1(C)[C@@H](NC(=O)Oc1ccc(F)cc1)c1ccccc1	x	x	4%	x	x	x
CCOC(=O)N1CCC(Nc2c(-c3ccc(C)cc3)c(=O)c2=O)CC1	-6%	5	5%	-11%	u	u
CC(C)C[C@H]1CN([C@@H](Cc2ccccc2)CN2CCC[C@H]2CN2C(=O)C(=O)NC[C@@H]2Cc2ccccc2)C(=O)C(=O)N1CCc1ccccc1	x	-2	x	x	u	u
Cc1ccccc1CN1CCCN(CC(=O)Nc2ccc(F)cc2)S1(=O)=O	-22%	x	6%	-28%	u	u
CCOc1ccccc1NC(=O)c1nc(S(=O)(=O)Cc2cccc(C)c2)ncc1Cl	u	0	5%	-21%	1.2µM*	0.65µM*
COc1ccc(Nc2nnc(-c3ccc(C(=O)NCCO)cc3)c3ccccc23)cc1	-23%	-30	x	-9%	3.3µM*	6.5µM*
CCCCNc1ccc2c3c(cccc13)C(=O)N(CCCC)C2=O	230%	-22	x	-18%	26µM*	21µM*
CCOc1ccc(CCNC(=O)c2cnc(C)cn2)cc1OCC	12%	14	2%	0%	-20%	1%
CCCCOc1ccccc1-c1ccccc1CN1[C@@H](C(C)C)COCCS1(=O)=O	u	16	-10%[56.1 µM]	-39%	16µM*	18µM*
Cc1cc(C(=O)NCC(C)(C)N2CCOCC2)c(C)o1	11%	0	0%	-6%	2%	0%
COc1c(O)cccc1/C=N/NC(=O)Cn1ccnc1C	0%	62	6%	1%	u	23µM*
Cc1cc(=O)n(C(C)(C)C)c(=O)n1Cc1ccccc1	20%	4	x	-2%	-15%	-11%
C=CCNc1nc(C(=O)OCC(=O)c2ccc(Cl)cc2)cs1	15%	7	-4%	0%	14%	-13%
COCCCN(C(C)=O)c1nc(-c2ccc(OC)cc2)cs1	-13%	26	4%	-21%	15µM*	u
COc1ccccc1N1CCN(CCCCN2C(=O)C3CCCCN3C2=O)CC1 (stereo not given)	-2%	21	x	5%	26µM*	u
COc1cccc(CN(C)CC(=O)Nc2ccccc2C(=O)Nc2ccccc2)c1OC	-19%	-6	0%	17%	u	u
CC1=CC(=O)C2=C(C)C[C@H](OC(=O)Cc3ccccc3)C3[C@H](OC(=O)[C@H]3C)C12 (stereo not given in full)	x	x	8%	x	u	u
CSc1nc(N)nc2c1ncn2CC(=O)NCCNc1ccc([N+](=O)[O-])cn1	1%	9	0%	-12%	u	-6%
C=CCn1c(C)cc(C(=O)COc2nncc3ccccc23)c1C	2%	-4	-3%	-3%	8.2µM*	7.3µM*
COc1ccc(C(c2nnnn2-c2ccc(OC)cc2)N2CCN(C/C=C/c3ccccc3)CC2)cc1 (stereo not given)	u	-53*	x	2%	u	u
COCCN(C(=O)COC(=O)Cc1ccc(Cl)cc1Cl)c1c(N)n(Cc2ccccc2)c(=O)[nH]c1=O	8%	-8	x	-4%	-1%	-1%
SMILES	TGFb SMAD3 inh	IL1B secr inh	TDP1 block	HepG2 tox	TDP1 cell CPT	TDP1 cell noCPT
Cc1ccc(NC(=O)C(C)N=C2NS(=O)(=O)c3ccccc32)cc1F (stereo not given)	-9%	-1	x	-11%	-24%	u
CC[C@@H](c1ccccc1)n1c(=O)n2n(c1=O)[C@H]1[C@H](O)[C@H]3O[C@@H]3/C(=N/OC/C=C(\C)CCC=C(C)C)[C@@H]1CC2	x	x	-1%[21 µM]	x	x	x
C#CCNC(=O)C[C@@H]1C[C@@]2(C(=O)OCC)CCC=C2N(CCC2=CCCCC2)C1=O	x	3	x	x	u	u
CC(C)NC(=S)NC(=O)c1ccc(Cl)cc1Cl	-38%	65	0%	-35%	u	u
COc1ccccc1Cc1c(-c2ccc(C#N)cc2)nc2ccc(Br)cn12	-7%	-24	x	-23%	21µM*	16µM*
CC1(C(=O)NCC2CC2)Cc2c(-c3ccccc3)ccnc2O1 (stereo not given)	18%	45	x	-14%	9.2µM*	13µM*
COc1ccc(-n2nc(C(=O)NCC(=O)Nc3cc(OC)c(OC)c(OC)c3)c3ccccc3c2=O)cc1Cl	-5%	0	-1%	-18%	u	1.6µM*
O=C1OC(/C(=C\Nc2cc(Cl)ccc2O)[N+](=O)[O-])c2ccccc21 (stereo not given)	-12%	-170*	7%	-7%	9%	u
Cc1ccc(NC(=O)COC(=O)CCC(=O)c2ccc(C(C)(C)C)cc2)c([N+](=O)[O-])c1	-2%	-1	4%	-6%	u	15µM*
Cc1nn2cc(-c3cccc(Cl)c3)cnc2c1Br	-7%	10	-3%	-12%	u	5.8µM*

Compound activity as filed in PubChem.
